Screening data deposited in PubChem by National Center for Advancing Translational Sciences (NCATS).
ELG1 repair inh = qHTS screen for small molecules that inhibit ELG1-dependent DNA repair in human embryonic kidney (HEK293T) cells expressing luciferase-tagged ELG1; HEK293T ELG1-luciferase reporter, luminescence, 16 h; DNA damage induced by 5-fluorouridine; Potency, µM (highest dose often 46.1 µM), for inactives: top-dose activity change, negative = inhibition, hits mostly inhibitors; hit rate 2.3% among 330,000; AID 504467, 2011; further: potency means the concentration at half of the fitted maximal effect; nearly all actives have a fitted effect of over 55% in size
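5-Fluorouridine DNA damage + compound/DMSO, 2,000 cells/well, 16 h, 37 °C/5% CO2. ONE-Glo, 30 min RT, luminescence. Readout = decrease in reporter signal.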
RORgamma inh = qHTS for inhibitors of ROR gamma transcriptional activity; Nuclear receptor ROR-gamma (Mus musculus), P51450; hit rate 5.4% among 310,000; AID 2551, 2010; Potency, µM (top dose mostly 53.6 µM), for inactives: at the highest dose activity change, negative = inhibition, actives largely listed as inhibitors; Drosophila S2 Gal4-RORgamma UAS-luciferase reporter, 20 h; further: potency means the concentration at half of the fitted maximal effect; nearly all actives have a fitted effect of over 60% in size
Target sequence (P51450 whole entry, looked up, the tested form may be a part): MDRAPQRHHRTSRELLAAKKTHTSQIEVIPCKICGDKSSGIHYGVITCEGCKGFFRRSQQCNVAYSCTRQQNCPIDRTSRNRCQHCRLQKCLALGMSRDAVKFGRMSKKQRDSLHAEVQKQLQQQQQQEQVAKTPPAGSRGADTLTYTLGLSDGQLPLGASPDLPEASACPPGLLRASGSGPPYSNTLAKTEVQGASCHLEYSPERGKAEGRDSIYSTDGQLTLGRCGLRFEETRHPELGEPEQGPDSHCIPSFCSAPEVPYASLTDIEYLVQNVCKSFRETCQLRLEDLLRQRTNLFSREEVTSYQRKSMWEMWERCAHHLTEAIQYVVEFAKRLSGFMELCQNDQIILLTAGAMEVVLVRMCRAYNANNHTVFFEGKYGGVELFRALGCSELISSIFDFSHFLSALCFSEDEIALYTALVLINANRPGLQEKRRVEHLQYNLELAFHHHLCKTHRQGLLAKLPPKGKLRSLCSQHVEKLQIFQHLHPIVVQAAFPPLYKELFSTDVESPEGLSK
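Stable Schneider cell line, Gal4 DNA-binding domain fused to ROR gamma, UAS-luciferase. Cmpd 1 hr RT → CuSO4 700 uM final → 20 hr RT → luciferase reagent 10 min → luminescence.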
VP16 counter = VP16 counterscreen qHTS for inhibitors of ROR gamma transcriptional activity; Drosophila S2 Gal4-VP16 UAS-luciferase, luminescence, 20 h; Potency, µM (top dose mostly 53.6 µM), inactives show at the highest dose activity, negative = inhibition, usual class: inhibitors; hit rate 3.5% among 310,000; AID 2546, 2010;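 further: Gal4-VP16 expression switched on by copper sulfate through the metallothionein promoter; potency means the concentration at half of the fitted maximal effect; nearly all actives have a fitted effect of over 50% in size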
DT40 TDP1 CPT = qHTS for Inhibitors of human tyrosyl-DNA phosphodiesterase 1 (TDP1): qHTS in cells in presence of CPT; chicken DT40 Tdp1-/-;hTDP1 cells + 20 nM CPT, ATP luminescence, 48 h; Potency, µM (highest dose often 46.2 µM), for the others: at the top dose activity change, negative = growth inhibition, hits mostly inhibitors; hit rate 12% among 420,000; AID 686979, 2013; further: potency means the concentration at half of the fitted maximal effect; nearly all actives have a fitted effect of over 55% in size
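Cell growth measured by CellTiter-Glo luminescence after a minimum 48 h, 37 C compound exposure with 20 nM CPT in Tdp1-knockout DT40 cells stably expressing hTDP1, seeded 400/well; qHTS titration format.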
IL1B secr inh = qHTS for Inhibitors of Inflammasome Signaling: IL-1-beta AlphaLISA Primary Screen; activity change, % at 57.5 µM; THP-1 LPS/ATP IL-1B secretion, AlphaLISA, 16 h; hits give low values; hit rate 4.7% among 360,000; in the data active means activity change below about -50%; inconclusive means mostly about -30% to -49%
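Secreted IL-1B measured by AlphaLISA bead assay after 16 h compound exposure of THP-1 cells; compounds (final up to 57.5 uM) added 1 h before LPS (250 ng/mL) and ATP (1.25 mM) stimulation; lower signal means less secretion.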
DT40 TDP1 no CPT = qHTS for Inhibitors of human tyrosyl-DNA phosphodiesterase 1 (TDP1): qHTS in cells in absence of CPT; DT40 Tdp1-/- hTDP1 cells, no CPT, ATP luminescence, 48 h; Potency, µM (doses to about 46.2 µM), without a hit: at the highest dose activity change, negative = growth inhibition, actives largely listed as inhibitors; hit rate 15% among 420,000; further: potency means the concentration at half of the fitted maximal effect; nearly all actives have a fitted effect of over 55% in size
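Luminescent ATP content (CellTiter-Glo) served as the growth readout. Knockout chicken DT40 cells expressing human TDP1 were exposed to compounds without camptothecin for a minimum 48 hr at 37 °C.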
An asterisk follows results filed as active; ? = inconclusive; nt = no result shown; [ ] = dose if it differs, or a comment. Shown are actives, neighbours in structure and some others; about 21% of the full set was active somewhere. Unless noted, the call rests on the fitted dose curve; in most records, active means well fitted curve in the direction sought with a large enough effect; inconclusive means small, poorly fitted or top-dose-only effect, or another doubt; inactive means no such curve, though single readings can be large; an effect the other way counts as inactive or inconclusive. On the % scale 0 is the no-effect control and ±100 the full control effect.

SMILES	ELG1 repair inh	RORgamma inh	VP16 counter	DT40 TDP1 CPT	IL1B secr inh	DT40 TDP1 no CPT
N#Cc1ccc(C(=O)Nc2cc(-c3ccc(F)cc3)nn2-c2ccccc2)cc1	-12%	nt	nt	15µM*	-6	?
O=C(CCc1nnc(-c2ccc(-c3ccccc3)cc2)o1)N1CCCCC1	?	22%	-9%	?	-1	21µM*
O=C1c2cccc3cccc(c23)C(=O)N1c1ccc(O)cc1	5%	-14%	-2%	-1%	-2	5%
COc1ccc(N=Cc2c(O)ccc3ccccc23)cc1	5%	?	-24%	-25%	-6	-6%
O=C(/C=C/c1ccc(Cl)cc1)N1CCN(Cc2ccccc2)CC1	7%	31%	-18%	-14%	-75*	?
O=Cc1cn(CC(=O)N2CCCCC2)c2ccccc12	10%	13%	3%	-13%	-5	?
COc1ccc2nc(NC(=O)c3ccco3)sc2c1	?	10µM*	10µM*	?	-7	?
COc1ccc(NC(=O)c2cc(S(=O)(=O)N3CCCCC3)cn2C)cc1Cl	nt	nt	nt	-10%	nt	-26%
CCOc1ccccc1NC(=O)c1cccc(NC(=O)C2CCCC2)c1	?	49%	-6%	?	?	?
Cc1ccc(NC(=O)CN2c3cccc4cccc(c34)S2(=O)=O)cc1	?	nt	nt	23µM*	-17	?
Cc1ccc(S(=O)(=O)N=S(CC2CC2(Cl)Cl)CC2CC2(Cl)Cl)cc1 (stereo not given)	-10%	-7%	2%	23µM*	-5	26µM*
C[C@H]1CCCCO[C@H](CN(C)Cc2ccc(C(=O)O)cc2)[C@@H](C)CN([C@@H](C)CO)C(=O)c2cc(NS(=O)(=O)c3cn(C)cn3)ccc2O1	nt	nt	nt	11%	23	?
C=CCSc1nsc(NC(=O)Nc2ccc(F)cc2)n1	?	?	3.5µM*	18µM*	-88*	3.3µM*
CCSc1nc2ccc(C)cc2cc1C#N	-1%	-12%	-6%	0%	10	1%
CCCn1c(SCc2nc(-c3ccccc3OCC)no2)nnc1-c1ccc(Cl)cc1	nt	nt	nt	?	nt	18µM*
Cc1ccc(-c2c[n+]3c(n2-c2ccccc2)SCC3)cc1	?	33%	-10%	3.3µM*	-2	2.3µM*
COc1cccc(-c2oc3c(c2-c2ccc(Br)nc2)C(O)CCC3)c1 (stereo not given)	nt	nt	nt	?	-25	-12%
Cc1cccc(C(=O)NNC(=O)c2ccc(NS(=O)(=O)c3cccs3)cc2)c1C	23%	nt	nt	-27%	8	-2%
COc1ccc2[nH]c3c(c(=O)c2c1)CCCC3	nt	nt	nt	?	10	-27%
COc1cccc(N2CCN(C(=O)c3ccc(-c4ccccc4)cc3)CC2)c1	12%	-10%	-3%	32%	20	12%
Cc1ccnc(SCCn2c(N3CCN(Cc4ccccc4)CC3)nc3c2c(=O)[nH]c(=O)n3C)n1	9.2µM*	12%	8%	?	11	-29%
Cc1cc(C)cc(NC(=O)CSc2nc3ccncc3[nH]2)c1	0%	16%	2%	6.5µM*	27	16µM*
Cn1c(Cn2nnc3ccccc32)nnc1SCC(=O)N1c2ccccc2Sc2ccccc21	?	-15%	?	13µM*	-3	16µM*
COc1ccc(-n2c(C)cc(C(=O)Cn3c(NCCO)nc4ccccc43)c2C)cc1	-5%	-1%	3%	?	42	21µM*
CCOC(=O)C(Cc1ccc(O)cc1)Nc1nc2ccccc2o1 (stereo not given)	nt	nt	nt	-1%	-54*	-21%
SMILES	ELG1 repair inh	RORgamma inh	VP16 counter	DT40 TDP1 CPT	IL1B secr inh	DT40 TDP1 no CPT
O=C(C[C@@H]1C/C=C\C[C@H](Cc2ccc(F)cc2)C(=O)OC[C@@H]2CCCN2C1=O)N[C@H](CO)Cc1ccccc1	?	nt	nt	18µM*	-1	16µM*
Clc1ccc(-c2noc(CN(Cc3ccccn3)CC3CCCO3)n2)cc1 (stereo not given)	-17%	4µM*	-26%	?	5	16µM*
CC(C)C[C@@H](CC(=O)N[C@@H](CCCN)CC(=O)N[C@@H]1CCNC[C@H]1C(=O)N[C@H](CC(=O)N[C@@H](CCC(=O)O)CC(=O)O)Cc1c[nH]c2ccccc12)NC(=O)[C@@H]1CNCC[C@H]1N	nt	-8%	-1%	nt	nt	nt
COc1ccc(N(C(=O)c2cc3ccccc3oc2=O)C2C=CS(=O)(=O)C2)cc1 (stereo not given)	4%	7%	6%	-6%	?	1%
Cn1c(SCc2ccccc2)nnc1-c1ccc2c(c1)OCO2	?	?	-5%	15%	-20	?
O=C(N/N=C/c1ccco1)c1cc(-c2ccc3ccccc3c2)n[nH]1	-3%	?	?	13µM*	-67*	23µM*
CCOC(=O)c1ccc2c(c1)[nH]c(=S)n2CC	?	8.9µM*	?	-3%	8	?
CN(C)c1ccc(S(=O)(=O)N2CCC(Cc3ccccc3)CC2)cn1	-17%	nt	nt	?	26	?
Cc1ccc2c(c1)c1c(n2CC(O)Cn2c(C)nc3ccccc32)C(=O)CCC1 (stereo not given)	?	-11%	-3%	26µM*	-2	18µM*
COc1cc(/C=N/N2C(=O)C3C4C=CC(CC4)C3C2=O)ccc1O (stereo not given)	?	38%	13%	-16%	56	0%
O=C(CCS(=O)(=O)c1ccc(Br)cc1)N1CCN(c2ccc(Cl)cc2)CC1	-14%	?	?	?	8	15µM*
C/C(O)=C\c1nc2ccccc2oc1=O	-14%	-16%	3%	10µM*	40	7.3µM*
CC(=O)C1=CCC(c2cccc3ccccc23)N(S(=O)(=O)c2ccc(C)cc2)C1 (stereo not given)	nt	nt	nt	?	-16	18µM*
Cc1ccc(-c2nc3ccccc3[nH]2)cc1NC(=O)c1ccco1	-4%	22%	2%	-25%	-9	?
O=C1CC(N2CCN(S(=O)(=O)c3ccccc3F)CC2)C(=O)N1c1ccccc1F (stereo not given)	nt	nt	nt	-1%	29	23%
O=C(NCC(c1ccco1)S(=O)(=O)c1ccc(Cl)cc1)c1ccccc1F (stereo not given)	nt	nt	nt	?	nt	16µM*
O=C1CCN(S(=O)(=O)c2ccccc2)CCN1CCOCc1ccc(C(F)(F)F)cc1	?	0%	-26%	?	35	13µM*
CC(C)CN(CCCNC(=O)CN1C(=O)COc2ccc(S(=O)(=O)N3CCOCC3)cc21)CC(C)C	0%	-14%	-5%	2%	1	9%
